ERG-DNA inh: inhibitors of human ERG Ets domain-DNA interaction. P11308. fluorescence polarization, His-ERG Ets domain / labelled DNA. Potency, µM (doses to about 76.9 µM), without a hit: top-dose FP activity, negative = inhibition, hits mostly inhibitors. actives 0.028% (n = 370,000); active = well fitted inhibition curve with a large enough effect in the polarisation, with a control signal flat; inconclusive = small, poorly fitted or top-dose-only effect, or effect the other way, or a change in a side signal; inactive = no such curve, though single readings can be large or run the other way; the % refers to the polarisation;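 also: polarization taken with two DNA probes labelled with fluorescein and Texas red; potency is read from the fitted curve at half-maximal effect; % of control where 0% means no effect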
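His-tagged ERG Ets domain (1 uM in the protein solution; 300mM KCl, 50mM Tris-HCl, 1mM EDTA, 1mM DTT, pH 7.5) received compound, then a probe mix of 5 nM fluorescein-DNA and 100nM Texas-615-DNA. Fluorescence polarization was read for both dyes.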
D1 antag: blocks dopamine activation of the human D1 receptor; P21728; HEK293 TREx D1 cells, calcium flux, dopamine EC80; hits give low values; activity change, negative = inhibition, % at 10 µM; actives 3.2% (n = 360,000); in the data active = activity change below about -30%; also: % is scaled to controls: 0 for no effect and ±100 for the full control effect
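Cells carrying a force-coupled, tetracycline-inducible human D1 receptor report calcium flux. Each well gets a 10 s baseline, compound with 180 s monitoring, then an EC80 dopamine stimulus with a second 180 s kinetic read.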
D1 potentiator: potentiators of human D1 dopamine receptor; P21728; HEK293 TREx D1 cells, calcium flux, dopamine EC20 potentiation; potentiation, % at 10 µM; actives 0.036% (n = 360,000); AID 504651; in the data active = potentiation above about 30%; also: 0% is about no effect
D1 agonist: activates the human D1 dopamine receptor; P21728; HEK293 T-REx D1 cells, calcium flux, agonist mode; activation, % at 2 µM; actives 1% (n = 360,000); AID 504660; in the data active = activation above about 30%; also: 0% is about no effect
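Inducible HEK293 T-REx D1 cells, force-coupled to calcium signalling, were plated at 4000 cells/well with tetracycline and held overnight at 30 C. After no-wash calcium dye loading, compound-evoked calcium rise over 180 s flagged agonists.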
D3 ag: D3 dopamine receptor (human) agonism. actives 0.58% (n = 410,000). D3R DiscoveRx beta-arrestin cells, luminescence, 90 min. max activation, %. P35462. AID 652048; in the data active = max activation above about 30%; also: 0% is about no effect
Target sequence (P35462 whole entry, looked up): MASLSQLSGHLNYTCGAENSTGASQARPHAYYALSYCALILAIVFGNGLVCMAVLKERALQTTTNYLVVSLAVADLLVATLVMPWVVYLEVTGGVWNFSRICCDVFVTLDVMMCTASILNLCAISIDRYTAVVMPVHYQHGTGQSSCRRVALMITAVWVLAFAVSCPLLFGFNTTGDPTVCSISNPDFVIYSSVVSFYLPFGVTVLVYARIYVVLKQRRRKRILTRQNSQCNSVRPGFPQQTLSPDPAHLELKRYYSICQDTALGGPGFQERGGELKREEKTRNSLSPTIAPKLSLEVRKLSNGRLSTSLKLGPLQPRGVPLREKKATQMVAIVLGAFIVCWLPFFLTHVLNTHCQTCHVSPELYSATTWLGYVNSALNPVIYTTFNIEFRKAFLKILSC
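Agonist mode: compounds and dopamine controls were applied to plated cells for 90 min at 37 degrees C after an overnight attachment at 1500 cells/well. Luminescent read-out followed 30 - 60 minutes at room temperature with DiscoveRx detection reagent.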
D3 antag: D3 dopamine receptor (human) antagonism; P35462; D3R cells, DiscoveRx beta-arrestin luminescence, antagonist mode; hits give low values; max response, negative = inhibition, %; actives 2.5% (n = 360,000); AID 652054; in the data active = max response below about -50%; inconclusive = no clear call, values can overlap the other calls; also: % is scaled to controls: 0 for no effect and ±100 for the full control effect
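Cells expressing the human receptor were seeded at 1500 cells/well, incubated overnight at 37 degrees C in 5% CO2, then exposed to library compounds with dopamine controls for 90 minutes at 37 degrees C before luminescent detection.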
An asterisk follows results filed as active. Compounds with a hit are over-represented: about 6.1% of the library has one in this group of screens.

For CCOC(=O)C1(CCOc2ccccc2)CCN(Cc2ccc(F)c(OC)c2)CC1 the results were ERG-DNA inh 0.9%, D1 antag 16.0, D1 potentiator 3.5, D1 agonist 6.8, D3 ag -19.5 and D3 antag 0.0.
Screening COc1ccc(N(CC(=O)NCc2ccco2)S(C)(=O)=O)cc1Cl returned ERG-DNA inh 5.3%, D1 antag -67.6*, D1 potentiator -2.2, D1 agonist 1.8, D3 ag 2.0 and D3 antag 17.3.
CC(=O)OCC1=C[C@@H]2OC(=O)C3=CO[C@@H](O[C@@H]4O[C@H](CO)[C@@H](O)[C@H](O)[C@H]4O)[C@H]1[C@@H]32 was read as ERG-DNA inh 8.7%, D1 potentiator -2.4, D1 agonist 4.3, D3 ag 70.0* and D3 antag -11.1.
For O=C(c1ccco1)N1N=C(c2ccc(Br)cc2)CC1(O)C(F)(F)F (stereo unspecified) the results were ERG-DNA inh -1.3%, D1 antag -45.7*, D1 potentiator -5.4, D1 agonist 5.6, D3 ag 7.1 and D3 antag 12.7.
Screening O=C(/C=C/c1cccs1)N1CCc2ccccc21 returned ERG-DNA inh 2.6%, D1 antag -36.2*, D1 potentiator -7.9, D1 agonist 1.3, D3 ag 1.6 and D3 antag 12.0.
For CCS(=O)(=O)NCc1ccc2c(c1)cc(C)n2C the results were ERG-DNA inh 1.3%, D1 antag 10.3, D1 potentiator 4.5, D1 agonist 0.1, D3 ag 3.3 and D3 antag -26.9.
Screening COc1ccc(CCNC(=O)COc2ccc(N(C)S(=O)(=O)c3ccc(C)cc3)cc2)cc1 returned ERG-DNA inh -2.0%, D1 antag -31.0*, D1 potentiator 2.2, D1 agonist 16.0, D3 ag 1.4 and D3 antag -2.6.
For O=C1OCCN1S(=O)(=O)Nc1ccccc1 the results were ERG-DNA inh 17.3%, D1 antag 12.9, D1 potentiator -0.5, D1 agonist 0.6, D3 ag -3.3 and D3 antag -11.7.
Screening CCOC(=O)c1cc(C#N)c(N2CCCNCC2)nc1C(F)(F)F returned ERG-DNA inh 5.8%, D1 antag 8.7, D1 potentiator -2.0, D1 agonist 9.5, D3 ag -3.5 and D3 antag -11.2.
Screening C/C(=N\NC(=O)c1ccc(CN2CCc3ccccc3C2)cc1)c1ccccc1O returned ERG-DNA inh 3.0%, D1 antag -11.1, D1 potentiator -5.4, D1 agonist 2.3, D3 ag -2.3 and D3 antag -28.4.
For O=C(Nc1ccc(C(=O)N2CCCCC2)cc1)C1CCC1 the results were ERG-DNA inh -22.3%, D3 ag 1.9 and D3 antag -18.6.
Screening Cc1noc(/C=C/N(C)C)c1S(=O)(=O)N1CCC(C(=O)Nc2ccc(Cl)cc2)CC1 returned ERG-DNA inh 4.2%, D1 antag -45.5*, D1 potentiator -5.4, D1 agonist 3.5, D3 ag 2.7 and D3 antag -24.2.
`Cc1nc2ccccc2n1C1CCN(CC(=O)Nc2ccccc2Br)CC1` gave ERG-DNA inh 17.9%, D1 antag -14.2, D1 potentiator -5.4, D1 agonist 52.2*, D3 ag 10.1 and D3 antag 9.3.
O=C(NCc1nc2ccccc2[nH]1)c1cccc(Cl)c1 was read as ERG-DNA inh -1.1%, D1 antag -24.2, D1 potentiator -3.6, D1 agonist -0.2 and D3 ag -20.4.
For O=c1c(/C=C(\O)c2ccc(F)cc2)nc2ccccc2n1-c1ccccc1 the results were ERG-DNA inh 3.7%, D1 antag 5.4, D1 potentiator 7.9, D1 agonist 159.5*, D3 ag 10.8 and D3 antag 0.0.
`O=P(c1ccccc1)(c1ccccc1)C(c1ccco1)N1CCOCC1` (stereo unspecified) gave ERG-DNA inh 2.2%, D1 antag -18.1, D1 potentiator -6.4, D1 agonist 3.9, D3 ag -28.4 and D3 antag -61.3*.
For CCN(CC(=O)Nc1ccccc1C(F)(F)F)C(=O)CSCC(=O)Nc1cc(C)on1 the results were ERG-DNA inh 0.0%, D1 antag -1.2, D1 potentiator 2.5, D1 agonist 2.9, D3 ag -6.0 and D3 antag 2.4.
Screening COc1cccc(C(=O)C2CCCN(Cc3cccc(-n4nc(C)cc4C)c3)C2)c1 (stereo unspecified) returned ERG-DNA inh 25.4%, D1 antag -5.7, D1 potentiator -5.9, D1 agonist 0.9, D3 ag 2.6 and D3 antag -9.3.
For O=C(Nc1ccccc1)N(CCCN1CCOCC1)Cc1ccccc1F the results were ERG-DNA inh -6.6%, D1 antag -21.2, D1 potentiator -1.4, D1 agonist 1.8, D3 ag -14.0 and D3 antag 10.6.
Screening O=C(c1ccc(F)cc1)C1CCN(Cc2ccccc2)CC1 returned ERG-DNA inh 0.0%, D3 ag -9.2 and D3 antag -86.2*.
CCCCn1c(SCC(=O)c2ccc3c(c2)NC(=O)CO3)nc2cc(S(N)(=O)=O)ccc21 was read as ERG-DNA inh 3.9%, D1 antag 1.5, D1 potentiator 0.1, D1 agonist 3.9, D3 ag 4.1 and D3 antag 8.2.
CN1C(CC(=O)c2ccccc2)CCCC1CC(O)c1ccccc1 (stereo unspecified) was read as ERG-DNA inh -2.6%, D1 antag -17.4, D1 potentiator -2.9, D1 agonist 2.7, D3 ag -45.9 and D3 antag -80.5*.
Screening CCOC(=O)COc1ccc(S(=O)(=O)Nc2ccc(C)cc2)cc1 returned ERG-DNA inh -3.7%, D1 antag -15.1, D1 potentiator -12.9, D1 agonist 44.7*, D3 ag 2.4 and D3 antag 26.7.
For CCCCC1CCC(C(=O)N2CC(=O)Nc3ccc(C)cc3C2c2ccc(F)cc2)CC1 (stereo unspecified) the results were ERG-DNA inh 6.1%, D1 antag -53.0*, D1 potentiator 0.2, D1 agonist 5.2 and D3 ag -0.8.
COc1cc(C(=O)OCC(=O)c2c(N)n(C)c(=O)n(C)c2=O)ccc1OCCC(C)C was read as ERG-DNA inh -4.4%, D1 antag -5.1, D1 potentiator 2.7, D1 agonist 1.3, D3 ag 2.0 and D3 antag 2.7.
Screening Fc1nc(N2CCCC2)c(F)c(Oc2ccccc2Oc2c(F)c(F)nc(N3CCCC3)c2F)c1F returned ERG-DNA inh -7.2%, D1 antag 16.2, D1 potentiator -4.0, D1 agonist 1.4, D3 ag 1.7 and D3 antag 11.0.
